Screening results as filed in PubChem BioAssay.
This is a sample that favours compounds with a hit; in the whole collection about 11% have one here.
RORg inh = inhibitors of mouse ROR gamma transcriptional activity; AID 2551; P51450; 5.4% of 310,000 active; Drosophila S2 Gal4-RORgamma UAS-luciferase reporter, 20 h; Potency, µM (top dose mostly 53.6 µM), most hits filed as inhibitors; note: nearly all actives have a fitted effect of over 60% in size
Target sequence (P51450 whole entry, looked up, the tested form may be a part): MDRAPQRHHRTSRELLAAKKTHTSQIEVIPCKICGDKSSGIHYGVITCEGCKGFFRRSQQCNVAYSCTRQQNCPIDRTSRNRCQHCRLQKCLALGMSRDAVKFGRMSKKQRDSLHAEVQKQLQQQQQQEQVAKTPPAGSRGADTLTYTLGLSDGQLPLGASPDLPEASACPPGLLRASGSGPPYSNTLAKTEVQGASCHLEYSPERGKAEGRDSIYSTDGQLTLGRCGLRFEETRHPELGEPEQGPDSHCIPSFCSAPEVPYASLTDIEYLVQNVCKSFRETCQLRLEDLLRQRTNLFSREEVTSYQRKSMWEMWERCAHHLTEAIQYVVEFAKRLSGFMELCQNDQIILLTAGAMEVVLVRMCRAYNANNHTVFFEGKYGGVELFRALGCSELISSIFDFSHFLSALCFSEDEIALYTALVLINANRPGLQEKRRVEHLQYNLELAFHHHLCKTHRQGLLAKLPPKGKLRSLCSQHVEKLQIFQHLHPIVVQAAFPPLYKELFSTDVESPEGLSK
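Stable Schneider cell line, Gal4 DNA-binding domain fused to ROR gamma, UAS-luciferase. Cmpd 1 hr RT → CuSO4 700 uM final → 20 hr RT → luciferase reagent 10 min → luminescence.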
IL1B secr inh = inhibitors of inflammasome signaling (IL-1 beta secretion). THP-1 LPS/ATP IL-1B secretion, AlphaLISA, 16 h; stronger effect = lower value. activity change, % at 57.5 µM. 4.7% of 360,000 active; in the data active = activity change below about -50%; inconclusive = mostly about -30% to -49%
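THP-1 cells pretreated 1 hr with compounds (up to 57.5 uM final), then stimulated with LPS (250 ng/mL final) plus ATP (1.25 mM final); secreted IL-1B measured by AlphaLISA after 16 hr, decreased signal indicating inhibition.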
SW480 rereplic = inducers of DNA re-replication in SW480 colon cancer cells | SW480 DNA re-replication, Hoechst DNA content imaging, 48 h | Potency, µM (highest dose often 46.1 µM), hits mostly activators | 1.8% of 340,000 active; note: nearly all actives have a fitted effect of over 55% in size
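DNA re-replication was detected as more nuclei of elevated Hoechst intensity after 48 hr exposure to compound (23 nL pinned per well of 250 cells).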
MCF10A rereplic = inducers of DNA re-replication in MCF 10A breast cells; MCF 10A DNA re-replication, Hoechst nuclear intensity, 48 h; AID 624296; 2.9% of 350,000 active; Potency, µM (titrated, usually from 46.1 µM), hits mostly activators; note: nearly all actives have a fitted effect of over 50% in size
VP16 counter = inhibits Gal4-VP16 luciferase reporter, ROR gamma counter-screen. Drosophila S2 Gal4-VP16 UAS-luciferase, luminescence, 20 h. Potency, µM (series often up to 53.6 µM), hits mostly inhibitors. 3.5% of 310,000 active;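 note: Gal4-VP16 expression switched on by copper sulfate through the metallothionein promoter; nearly all actives have a fitted effect of over 50% in size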
Large screens that a line does not name were inactive. Unless noted, calls come from the whole dose curve; as a rule, active = well fitted curve in the direction sought with a large enough effect; inconclusive = small, poorly fitted or top-dose-only effect, or another doubt; inactive = no such curve, though single readings can be large; an effect the other way counts as inactive or inconclusive.

COc1ccc(-c2nnn3c2nc(NCc2ccccc2)c2ccccc23)cc1	SW480 rereplic inconclusive, MCF10A rereplic 1.6µM
COc1ccccc1OCC(=O)NNC(=O)c1cnccn1	RORg inh 11µM
COc1cccc(CN(C)C(=O)c2cccc(OC3CCN(C4CCCC4)CC3)c2)c1	MCF10A rereplic inconclusive
Cc1ccc(NC(=O)c2sc3nc(C)cc(C)c3c2N)cc1	none
O=C(c1ccc(Cl)c(Cl)c1)N1CCC(=O)N(C(COCc2cccc(Cl)c2)Cc2ccccc2)CC1 (stereo not given)	RORg inh inconclusive, IL1B secr inh -68, SW480 rereplic inconclusive, MCF10A rereplic 23µM
CCOC(=O)C1CCN(c2ccc(-c3cccs3)nn2)CC1	none
CCCCCCCCCCCCCCCC(=O)NCC(=O)O	none (no result: IL1B secr inh, SW480 rereplic, MCF10A rereplic)
Cc1ccc(-n2cccc2C(=S)N=P(N(C)C)(N(C)C)N(C)C)cc1	RORg inh 2.2µM, IL1B secr inh -59, SW480 rereplic inconclusive, MCF10A rereplic inconclusive, VP16 counter 6.3µM
CCOc1ccc(CN2CCNC(=O)C2CC(=O)NCc2ccccn2)cc1 (stereo not given)	RORg inh 11.2µM, MCF10A rereplic inconclusive
CCN1CCN(c2ccc(NC(=O)c3cccc(OCc4ccccc4)c3)cc2)CC1	IL1B secr inh -80.3, SW480 rereplic inconclusive, MCF10A rereplic inconclusive
C[C@@H]1CN([C@@H](C)CO)S(=O)(=O)c2ccc(Br)cc2O[C@H]1CN(C)C(=O)C1CCOCC1	none (no result: RORg inh, SW480 rereplic, MCF10A rereplic, VP16 counter)
O=C1c2cc([N+](=O)[O-])cc3cc([N+](=O)[O-])cc(c23)C(=O)N1c1ccccn1	RORg inh inconclusive, IL1B secr inh -100, SW480 rereplic 21µM, MCF10A rereplic inconclusive
COc1cc(C2C(C#N)=C(N)N(N(C)C)C3=C2C(=O)CC(C)(C)C3)cc(OC)c1OC (stereo not given)	none
O=C(NCc1nnc(SCC(=O)N2CCOCC2)o1)c1ccccc1	none (no result: RORg inh, SW480 rereplic, MCF10A rereplic, VP16 counter)
COc1cc(/C=C/C(=O)O)ccc1OS(=O)(=O)c1c(C)cc(C)cc1C	none (no result: RORg inh, VP16 counter)
C[C@@H]1CN([C@@H](C)CO)C(=O)c2cc(NC(=O)C3CCCCC3)ccc2O[C@@H](C)CCCCO[C@@H]1CN(C)C(=O)CCCN(C)C	none (no result: RORg inh, SW480 rereplic, MCF10A rereplic, VP16 counter)
O=C(C[C@@H]1C/C=C/CC[C@H](Cc2ccc(F)cc2)C(=O)OC[C@@H](Cc2ccccc2)NC1=O)N[C@H](CO)Cc1ccccc1	SW480 rereplic inconclusive, MCF10A rereplic 7.3µM (no result: RORg inh, VP16 counter)
COc1cc2nc(N(CCCN(C)C)C(=O)c3ccc(C(=O)c4ccccc4)cc3)sc2cc1OC	IL1B secr inh -105.1 (no result: RORg inh, VP16 counter)
O=C(COC(=O)c1ccc(N2CCOCC2)c([N+](=O)[O-])c1)Nc1ccc2c(c1)OCO2	none
Cc1ccc(CN2CCC(Oc3cccc(C(=O)N(C)CCN(C)C)c3)CC2)cc1C	IL1B secr inh -65
CCOC(=O)c1cc2c(=O)n3ccccc3nc2n(C)c1=NC(=O)c1c(-c2c(F)cccc2Cl)noc1C	SW480 rereplic 1.3µM, MCF10A rereplic 23.1µM (no result: RORg inh, VP16 counter)
CCN(CC)C(=O)Nc1ccc(OC[C@H](O)CNC(C)(C)C)c(C(C)=O)c1	none (no result: IL1B secr inh)
COc1ccccc1N1CCN(C(=O)CCC(=O)N2CCN(c3ccc(F)cc3)CC2)CC1	SW480 rereplic inconclusive
COC(=O)/C=C1/SC(=Nc2ccc(Cl)c(Cl)c2)NC1=O	MCF10A rereplic 26µM
CC(C)CCC(CC(C)O)C(=O)NNC(=S)Nc1ccccc1 (stereo not given)	none
COc1ccc(C(=O)Oc2c(OC)cc(C(=S)N3CCOCC3)cc2OC)cc1OC	none
COCCCn1c(=N)c(C(=O)NC2CCCCC2)cc2c(=O)n3ccccc3nc21	SW480 rereplic 5.2µM, MCF10A rereplic 3.3µM
O=C(c1cc(COc2cccc(C(F)(F)F)c2)on1)N1C[C@H]2CC[C@H]1C2	RORg inh inconclusive
O=C(NN=C1CCCC1)c1sc2ccccc2c1Cl	RORg inh 11.2µM, VP16 counter inconclusive
Cc1ccc(C(=O)NC2CCc3ccccc3C2=O)cc1 (stereo not given)	none
CC1(C(=O)Nc2cccc3c2CCCC3)CCN1C(=O)c1cccc(F)c1 (stereo not given)	none (no result: RORg inh, SW480 rereplic, MCF10A rereplic, VP16 counter)
COc1ccc(Cl)cc1NC(=O)c1cccc([N+](=O)[O-])c1O	MCF10A rereplic inconclusive (no result: RORg inh, VP16 counter)
